Measurements published in the OligoGym collection.

target: GALT; assay: pooled miR-30 sensor sort-seq; sequence = guide strand; settings: shRNA
Further: reference of the scale not given here.

Row | Sequence | sensor-assay potency score (higher = more potent)
1 | TATCTGGCAGGAAACTGCTGGC | -0.854
2 | ATACTTGGTCAAGAGCTTCTTC | -0.165
3 | TATAGGCCTGCTGAGATCGCTC | -0.708

target: GAPDH; assay: as above; settings: shRNA

Row | Sequence | sensor-assay potency score (higher = more potent)
4 | TCGCTGTTGAAGTCAGAGGAGA | -1.53
5 | TGTTGTCATACTTCTCATGGTT | 0.0358
6 | AATTCGTTGTCATACCAGGAAA | -1.59
7 | TAAACCATGTAGTTGAGGTCAA | 0.434
8 | TAGTTGAGGTCAATGAAGGGGT | -0.233
9 | TGAGCTTGACAAAGTGGTCGTT | 0.19
10 | TTGACAAAGTGGTCGTTGAGGG | -0.52
11 | TTGATGACAAGCTTCCCGTTCT | 0.0762
12 | TTGGCAGGTTTTTCTAGACGGC | -0.926
13 | TTGCTGTAGCCAAATTCGTTGT | -1.2
14 | ATGAGCTTGACAAAGTGGTCGT | 0.0447
15 | ATTGATGACAAGCTTCCCGTTC | -0.354
16 | TTGGAACATGTAAACCATGTAG | -0.273
17 | TTGATGGCAACAATATCCACTT | -0.344
18 | TATTGGAACATGTAAACCATGT | -0.597
19 | AACATGTAAACCATGTAGTTGA | -0.65
20 | TGGAACATGTAAACCATGTAGT | -0.878
21 | ATATTGGAACATGTAAACCATG | -1.54
22 | TTCTCAGCCTTGACGGTGCCAT | -0.93
23 | TTTTTCTAGACGGCAGGTCAGG | -1.01
24 | TTGTCATGGATGACCTTGGCCA | -0.37
25 | ATTGATGGCAACAATATCCACT | -0.562
26 | ATTTCCATTGATGACAAGCTTC | -1.07
27 | TTGAGGTCAATGAAGGGGTCAT | -0.473

target: GATA4; assay: as above; settings: shRNA

Row | Sequence | sensor-assay potency score (higher = more potent)
28 | TTGGGCTTCCGTTTTCTGGTTT | -0.283
29 | AACGTCTGGGACACGGAGCTGC | 0.00321
30 | TCAAACATATCGAGATTGGGGT | 0.14
31 | TAAAACAGAATCTTGGTTCAAA | 0.268
32 | TTCTGAGAAGTCGTCAAACATA | -1.72
33 | TTTATTTTGAGAGATGTTGGAA | 0.35
34 | TTCCGCATTGCAAGAGGCCTGG | -0.334
35 | TGACGGGAGACGCATAGCCTTG | -1.75
36 | TCGACTTCAAGTTTCTTCCCAG | 0.0228
37 | TTGATGGGACGCATCTCCTCGC | -0.611
38 | TGACACACTCTCTGCCTTCTGA | -0.406
39 | TCGTCAAACATATCGAGATTGG | -0.878
40 | TTGCTGGAAGCACCGCTGGCGG | -1.56
